According to PubChem BioAssay AID504465 (National Center for Advancing Translational Sciences (NCATS), 2011):
In all, about 2,100 compounds went through this assay and about 210 (10%) were called active. About 53% were inconclusive and are not listed. Calls follow the shape of the dose curve; as a rule, active = well fitted inhibition curve with a large enough effect; inconclusive = small, poorly fitted or top-dose-only effect, or effect the other way; inactive = no such curve, though single readings can be large or run the other way. Some of the results follow.

experiment: IN Cell qHTS Assay for Inhibitors of the mTORC1 Signaling Pathway in MEF (Tsc2-/-, p53-/-) Cells: Sytravon; conditions: phospho-rpS6 immunofluorescence, 24 h; series mostly up to 38.3 µM; also: nearly all actives have a fitted effect of over 60% in size
Description: NIH Molecular Libraries Probe Production Centers Network [MLPCN] NIH Chemical Genomics Center [NCGC] MLPCN Grant: NS059428-01 Assay Submitter (PI): Blenis, John; Hoffman, Greg; Harvard University NCGC Assay Overview: Thee mammalian target of rapamycin (mTOR) is an intracellular serine/threonine kinase Aberrant regulation of mTOR signaling plays a causative role in a number of human diseases, including cancer, benign tumors such as lymphangioleiomyomatosis (LAM) and Tuberous Sclerosis Complex (TSC), and metabolic diseases such as diabetes and obesity. This project aims to identify inhibitors of ribosomal protein S6 (rpS6) phosphorylation. The phosphorylation of rpS6 is a key event downstream of mTOR activation. The assay uses a phospho-specific antibody of phospho-rpS6 to detect inhibitors of mTOR activation. Mutations in the Tsc1 and Tsc2 genes are the underlying genetic lesions responsible for TSC, causing constitutive activation of the mTORC1 pathway and leading to profound effects on cell metabolism. Aberrant metabolism in cancer has recently received significant attention as a target to develop therapeutic agents in the treatment of cancer1. As Tsc2-/- cells have lost the ability to respond to energy and growth factor deprivation, these cells are unable to properly down regulate cellular biosynthetic processes in response to metabolic stress, and are thus extremely sensitive to glucose deprivation-induced death.2 A central goal of this project is to explore the unique cell survival and metabolic properties of cells with Tsc1 or Tsc2 by screening for compounds that selectively target the Tsc2-/- MEFs by screening both Tsc2-/- and WT MEF cell lines. We hope to better understand these aspects of TSC physiology in order to exploit them for therapeutic benefit.
NCGC IN Cell Assay Protocol: For quantitative high throughput analysis of mTORC1 signaling, we developed a cell-based assay for immuno-fluorescence based detection of rpS6 phosphorylation on the Acumen Explorer that will be used a platform for the primary small molecule screen. Mouse embryonic fibroblasts (MEFs) are cultured in 1536-well plates using DMEM + 10% FBS. Twenty-four hrs after plating, test compounds (solubilized in DMSO) are delivered and incubated with the cells for 24 hrs at 37 degree Celsius. Following the incubation, media with compound is aspirated and the cells are fixed in 4% paraformaldehyde (PFA) containing PBS + 0.2% TX-100. Next, PFA is aspirated, cells are washed two times with PBS plus 0.2% TX-100 and the cells are blocked for 1 hr at room temperature (blocking buffer: LiCOR Blocking Buffer plus 0.2% TX-100). This is followed by aspiration and staining with Alexa-488 conjugated-phospho-rpS6 Ser235/236 antibody for 2 hours at room temperature (Cell Signaling Technology # 4803, 1:50 dilution in blocking buffer). Cells are washed two times with PBS plus 0.2% TX-100, and stained with 10 uM propidium iodide (PI) for 20-25 minutes for cell number measurement (1:500 dilution of Hoescht staining is also added for IN Cell imaging). Active wells which are selected (based on Acumen results) are imaged on the IN Cell 1000 (GE Healthcare) using the D360/40X and HQ480/40X excitation filters for the Hoechst and Alexa-488 cytoplasmic stains, respectively. The fluorescence emission filters used were HQ460/40M and HQ535/50M for the Hoechst and Alexa-488 cytoplasmic stains, respectively. The normalized phospho-S6 staining is calculated as the ratio of […] for the single concentration rapamycin control (7.5 nM) and DMSO columns. […] Inhibition of the pathway is defined based on the normalized phospho-S6 intensity in rapamycin treated cells. Each treatment is reported as the % positive cells in the well, where thresholds are defined by selecting wells with the highest and lowest signal and differentiating between the % non-active and % active populations. […]
Potency is read from the fitted curve at half-maximal effect.

Potency, inactive:
Cc1ccc2nc(N3CCC(C(=O)N4CCN(c5cccc(Cl)c5)CC4)CC3)[nH]c2c1
COc1ccc(Cl)cc1NC(=O)c1c(NCc2ccc(C)o2)sc2c1CCC(C)C2 (centres undefined)
Cc1ccc(OCCn2c(CNc3cccc(C)c3)nc3ccccc32)cc1
Cc1ccc(-c2nc3ncccc3o2)cc1NC(=O)COc1ccc(C(C)C)cc1
CC(C)CN(CC(C)C)S(=O)(=O)c1ccc(C(=O)Nc2sc3c(c2C(N)=O)CCN(C(C)C)C3)cc1
CCC1CN(C(=O)NCc2ccccc2)c2cc(C)ccc2O1 (centres undefined)
CC(C)Cc1cc(C(=O)NCc2ccc(Cl)cc2)no1
O=C(Nc1ccc(C(F)(F)F)cc1)C1CCCN(S(=O)(=O)c2cccc3cccnc23)C1 (centres undefined)
O=C(Cn1cc(SCc2cccc(C(F)(F)F)c2)c2ccccc21)N1CCCCCC1
Cc1cccc(Cc2c(C)nc3nc(SCC(=O)NCc4ccc(F)cc4)nn3c2C)c1
COc1ccc(CCN2C(=O)c3[nH]nc(-c4ccccc4O)c3C2c2ccccc2)cc1 (centres undefined)
CC(C)(C)c1ccc(C2NC(=O)c3n[nH]c(-c4cccs4)c32)cc1 (centres undefined)
COc1cccc(C2CC(=O)Nc3cc4c(cc32)OCCO4)c1OC (centres undefined)
COc1ccccc1Cc1nc2ccccc2nc1SCC(=O)N1CCCCC1
COc1ccc(C(=O)N2CCc3cc(OC)c(OC)cc3C2COc2ccc3c(C)cc(=O)oc3c2)c(OC)c1 (centres undefined)
Fc1ccc(C(NCCc2ccccc2)c2nnc(-c3ccccc3Cl)o2)cc1 (centres undefined)
O=C(Nc1cc(Cl)ccc1Cl)c1cc(S(=O)(=O)NCCc2ccccc2)ccc1F
Cc1cc(C)c(Nc2ncnc3c2cnn3C)c(C)c1
COc1cc(CNc2ccc3c(c2)ncn3C(C)C)cc(OC)c1OC
CCOc1ccc(S(=O)(=O)Nc2cc(Cl)ccc2OC)c2cccnc12
COc1ccc(Oc2nc3c(C)cccn3c(=O)c2/C=C(\C#N)c2nc3ccccc3[nH]2)cc1
CCN1CCOC(=O)C1CC(=O)Nc1ccc(Br)cc1 (centres undefined)
CCN1CCc2c(sc(NC(=O)c3ccc(S(=O)(=O)N4CCCC(C)C4)cc3)c2C(=O)OC)C1 (centres undefined)
O=C(Nc1ccc(Br)cc1)c1cc(S(=O)(=O)NC2CCCC2)ccc1F
Cc1cc(C)cc(-n2c(SCC(N)=O)nc3c([nH]c4ccccc43)c2=O)c1
COc1ccc(NC(=O)c2cc3c(=O)n(Cc4ccco4)ccc3nc2C)cc1
COc1ccccc1NC(=O)Cn1c(SCC(=O)Nc2ccc(F)cc2)nc2ccccc21
Cc1ccc2nc(/C(C#N)=C/c3cccc(Br)c3)[nH]c2c1
COc1ccc(CCNC(=O)c2cc3n(n2)CCCN(Cc2ccc(C)cc2)C3=O)cc1OC
Cc1nn(-c2ccc(N3CCOCC3)nn2)c(C)c1CCC(=O)NCc1ccccc1F
Cc1cccc(NC(=O)Cn2nc(-c3ccc(Cl)cc3)c3ccccc3c2=O)c1
COc1ccccc1CNS(=O)(=O)c1cc(C(=O)Nc2cccc(C(F)(F)F)c2)ccc1F
CCC1CN(C(=O)N2CCC(C(=O)NCCN(CC)CC)CC2)c2ccccc2O1 (centres undefined)
O=S(=O)(c1ccccc1F)N1CCC(Oc2ccc(-n3cnnn3)cc2)CC1
COc1ccc(C2c3c(-c4ccccc4O)n[nH]c3C(=O)N2CCc2ccccc2)cc1 (centres undefined)
Cc1ccc(CN(Cc2ccco2)C(=O)COc2c(C)cc(C)cc2C)cc1
O=C(Nc1ccc(Cl)cc1)C1CCC(CNS(=O)(=O)c2ccc(Br)s2)CC1 (centres undefined)
CCOC(=O)c1ccc(N2C(=O)c3n[nH]c(-c4cccs4)c3C2c2ccc(CC)cc2)cc1 (centres undefined)
CCOc1cc(CNC(=O)c2ccc(C)c(NC(=O)c3nsc4ccccc34)c2)ccc1OC
Cc1cc(-c2ccc(S(=O)(=O)Nc3cc(Cl)ccc3C)s2)on1
CCOc1ccc(-c2c(C)nn3c(C)c(C(=O)Nc4cccc(Cl)c4C)cnc23)cc1OCC
Cc1ccccc1Nc1c(-c2c[nH]c3ccccc23)nc2cccc(C)n12
COc1ccccc1CN1COc2ccc3c(oc(=O)c4ccccc43)c2C1
CC(C)CCN(C(=O)Nc1ccc(Cl)c(Cl)c1)C1CCN(C(C)C)CC1
Cc1cccc(N2CCN(C(=O)Cn3c(=O)c4cccn4c4ccc(F)cc43)CC2C)c1 (centres undefined)
COc1ccc(Nc2cc(C)nc3c(C)c(C)ccc23)cc1

Potency, active:
CC(=O)Nc1cccc(NC(=O)C(=O)NCCc2sc(-c3ccccc3)nc2C)c1 2.33 µM
O=C(CCS(=O)(=O)c1nc(-c2cccs2)cc(C(F)(F)F)n1)Nc1cc(Br)ccc1O 7.36 µM
CCn1c(=N)n(CCOc2ccc(Br)cc2)c2ccccc21 6.56 µM
CCCN(CCC)CC(O)Cn1cc(/C=C/C(=O)c2ccc(OCC)cc2)c2ccccc21 (centres undefined) 14.7 µM
Cc1ccc2[nH]c(=O)c3cc(C(=O)NCCCN4CCC(C)CC4)sc3c2c1 5.85 µM
COc1ccc(OC)c(NC(=O)c2nc(S(=O)(=O)Cc3ccc(F)cc3)ncc2Cl)c1 2.33 µM
CCN1CCN(c2cc(C)c3cc(NC(=O)c4cc(Cl)ccc4OC)ccc3n2)CC1 2.93 µM
CCN1CCN(CCCNC(=O)c2cc3c(s2)-c2c(C)cccc2OC3)CC1 14.7 µM
COc1ccc(Nc2nnc(-c3ccc(C)c(S(=O)(=O)N4CCN(C)CC4)c3)c3ccccc23)cc1 16.5 µM
O=C(Cn1c(-c2cccs2)cc2ccccc21)NCCCN1CCN(c2ccc(F)cc2)CC1 14.7 µM
Cc1ccc(NC(=O)c2nc(S(=O)(=O)Cc3ccc(F)cc3)ncc2Cl)cc1C 1.65 µM
Cc1ccc2nc3sc(C(=O)Nc4ccc(F)cc4)cc3cc2c1 2.33 µM
Brc1ccc(Nc2c3c(nc4nncn24)CCC3)cc1 10.4 µM
